B1: LC3A_3_1549 (protein)
chain: MEELLEETLKRLKEAGASEEVIEAVRKALQALIDRGYEEALKEFAREVEELIGLPDEILLDFAEEVLRAIEEEDLNEEELIERIKEIATIAKNEGEIIEL
B2: LC3A_28_855 (protein)
chain: SETRKSIEEAREELEKAREAKEPAVITVTVTSDVTEEEVEEVIELIKEAAEASKEVPDLTLIIDFEGEIDPEHLNRITDAADEAIKKNPKLNVIFALDEE
B3: LC3A_147_414 (protein)
chain: TVVEIDILVKSKEAVEKIKERMKEIVKELKAKGYKVKLEIKVEEVEPGVYLVDITIEIEAETKEDAEAAANFVLDKIDEMEEELKDEILGSLISVEIEEK
B4: LC3A_127_214 (protein)
chain: EKEKLIKELLELIRKAQELLAKPDYDLEEIRKLLEEAIKVAKELLKLDERFKPVLEDLESALKLVDQMENLSPAEQEEARERVSMLLDGAEIELLSLELK
B5: LC3A_147_516 (protein)
chain: YKVTVEIDLLLKNSKELAEEMAEEIKEYLESKGYEVEVELEFEEDEDGTIFAKITITVKAETKEEAEKVANEVLEKIDELLEKYKDKILGALISVSIEEE
B6: LC3A_147_517 (protein)
chain: YLVEVEIDMLLKNSKELAEEIAKEIEERLKEKGYKVEVELEFEEDEDGTIFADITIKVEAETLEEAKEVANEILDIIDELLEKNKDKILGALISVSITKK
B7: LC3A_132_295 (protein)
chain: MEEKAEKYLKELKALIAAAKANIDDDAKVTALLKEIEAKIEEAEKELTPEEVAKVFEEVADELWALSQVFDAAGKEQLALEADGLAIEAASLALRAKEKI
B8: LC3A_45_1925 (protein)
chain: MWEATLDVLVPRELAEKAYATAKELMAELEAEHGPDLRVDWATLDESYAASKDEEDVYLEIRIYHPDEQVALDAADRLEDELNAALGGKASSIISLKKLP
B9: LC3A_free_8_2533 (protein)
chain: KREEFVNKALELLDEFEEEIRKKAKELGLDELDILDLELLIGSLKIEVVELRDKPMEEILKTIEEGLEEIIEEAKELSEELAEKVEELAEEILEELKEMM
B10: LC3A_147_503 (protein)
chain: YLLKVDIDIIVKNAEEEVKKMVEEIEEELKKKGFEVKVKINIEQLDENTTYISINIEVKAKTKEEAEEAANYIIDKFDKYLEENKDKILGALISVEIEKE
B11: LC3A_28_660 (protein)
chain: SATREAADAAIAAARAAAARGEPAVITLTVTGDATPEDIDYVLAALEEIAAILAPIPGSAIVIDLEAGVDPEHRQRIIDKAEELEKRYPNVTVIIAEEEE
B12: LC3A_3_1416 (protein)
chain: MEEAKKKALEALKKAGHSEETLKALNELVDLLEARGAEEEAKEVLELVLENKDISSELLLEVLNEAIELLTVKKLSPEEVIKELKEELRIARNEEEIIEL
B13: LC3A_3_1375 (protein)
chain: SEELIEETLAYLREKGKSEETLEAVRRAMEALAEKGYEEALKTFAELLKEMEDLPDEILLDFAEDVLEAVENEDLNEEELIEFIKEEARVARSEGEIIEL
B14: LC3A_free_8_2497 (protein)
chain: SRQEIVDRLLELIDELEEELEEKAKELGLSELDILDITLELGSLKAEIISNSDEPLEVIREELEEGLEEIIELTEELSEELEELAEEGAEKILEELEELE
B15: LC3A_28_1014 (protein)
chain: SHMEERVAALIAEIEAALAKGEYVVATLTITPEDSLEEVKAAMERVGKAALEAAKKGIVDVVVDLEKGVSQEKLDAVMEAADELEKKAPKLNVVIALEEE
B16: LC3A_free_0_2106 (protein)
chain: MTVVGEVLAITEKALTPEQLKKVKEEMEKIAKELEEEYGMKVEVTVKEVDGRTVFTLKFSKEGLSIEEAIEIVDEVADKLEEKLKELGADVTIYTSVYEE
B17: LC3A_17_542 (protein)
chain: MEEIKKELEELLKKLEKLVEKLAEYDPEKAKKLKKKLEEAKKLIKAGKLKEAAELLAEAAREAAEAWEELEPEYGTEASVYAMEASGLELEAIGILLKLD
B18: LC3A_17_544 (protein)
chain: MEELKKELEKLLKKLEELVKELEKYDPEKAKKLKKQLEEAKKLIKAGKLREAAELLAKAAREAADAFEKLEPKYGTKASVLAMEASGLELEAIRILLKLE
B19: LC3A_28_1074 (protein)
chain: SAVEEENEKILKEAKEAKEKGEPAVITIKIDESDTDEDIEKKLETIREVAEILKDVEGAAIIIDLEGEKALSRLDEVADLADELEEKYPNLTVIIALDDE
B20: LC3A_free_46_2358 (protein)
chain: YKAEIDIDLLHEDKEVLEKAVEEIEKAAREIAEKYGLKVEIEKEFEKLPDGSYYARIRITLEGEDKEKVEEAVNELINEIDKISKKYDVASIISYEIEEK
B21: LC3A_free_8_2524 (protein)
chain: SKQEFANKATEVLDELEEKLRKALEELGASRLDILEAEVLVGSIIAEVISLSDKEPEEQLKAIKEGLKDLVEELEKYKETVKKLADEALKKIEEIKKELE
B22: LC3A_147_445 (protein)
chain: VKVEVTIGVLMKNKPEVGDELVEKLRETAEAAGAEVEVEVEREKIDENTVYLLIKLTLTTETREAAEALANKVIDTVEEFAEKHKDEILGYIISVEISEA
B23: LC3A_127_188 (protein)
chain: EIEKLIKELLKELEKLSELLSSPDFDLEEAEKLAKKILKLAKELEKLDPRFKPLVEDAKELLKIIEEMKNASPAEQEELKEHALMLVEGMEIEALSLELK
B24: LC3A_free_46_2376 (protein)
chain: YKIEIDIYFSAMSKEKAEEMAEEIKKAAEEISKKTGVKIEVEVKIITDENGETWLEVKVTIEGEDKEKALKAATELIDKFDEIAEKHGVSLIISVEEIDE
B25: LC3A_59_2018 (protein)
chain: SEELEALRERLREAVDDIDAFVAIVREGLERFRDDPERVRALLRAAMDVIVEELGMDPEEAEKTLAEMLAIWETEPDKEEAIARVTELVRDTLLLTPIEE
B26: LC3A_free_8_2515 (protein)
chain: MNQEFANKATEILEELEEKLVELLKEKGASELDILEAELLIGSAIAEVISLSDKSPEEILKAIRESLEELVEELEEHREEVKELAEEALKKIEEKKKELE
B27: LC3A_3_1855 (protein)
chain: MEEIIEEALKLLKELGRSEETIEAARKLLEALKERGFEEAAKVLLEELKKLKNVSDEDLLEMFNELLKALEEEDLNEEEAIELIKSEARVLLNAEEIEEL
B28: LC3A_3_1647 (protein)
chain: PEEEVEETVELLREAGHSEETIEAFRETAEALLERGYEEALRVLIEETRELLDLPDEILLAMLEEVLRVIKEEDLSEEEVIEEIRRIARIARSEGEIIEL
B29: LC3A_free_39_2193 (protein)
chain: SAAETEKAKAELLALAAEAGEEAKKLAEEIIKLIGEDLEKLKKLLEALKKAKEAGVDVLEVLKEALELAKELKKQGKSKEEIFEEVLELIEDAINLIPID

Whole data set: some 2,300 sequences, median “median log2 fold change of GCK-ALFA target abundance (FLAG IP / Myc IP barcode read proportion)” near 0.095, cut for the lowest 2% near -0.47. The sample holds the lowest values, similar sequences and a random draw of the others, so the mix is not that of the screen.

The target of the experiment is MAP1LC3A, Q9H492. In words: median log2 fold change of GCK-ALFA target abundance (FLAG IP / Myc IP barcode read proportion) (log2 ratio); each designed protein is fused to an ALFA-tag nanobody in HEK293 cells to bring the named protein to FLAG-tagged glucokinase (GCK); Myc marks an untargeted standard; higher = target protein stabilised (more abundant). The following applies: target protein: 3xFLAG-MCP-GCK-ALFA reporter; HEK293 landing pad (RPLP). The method in brief:
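HEK293 landing-pad cells received a recombined binder library fused to the ALFA nanobody and were induced with 2 μg mL^−1 doxycycline, then transfected with a plasmid encoding a FLAG-tagged target and a Myc-tagged standard. Lysates were collected after 48 h for anti-FLAG and anti-Myc immunoprecipitation, and the circular RNA barcodes were reverse transcribed, amplified and sequenced. Target abundance for each binder is the median log2 ratio of FLAG to Myc barcode read proportions. Barcodes had to reach a proportion of at least 10^−7 in both replicates, each binder needed at least 3 barcodes per replicate, a pseudocount of 10^−6 was applied, and the two replicates were pooled.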
Consider B1, for which the “median log2 fold change” value worked out at 0.258.

On to B2, for which the “median log2 fold change” value is 0.127.

As to B3, the “median log2 fold change” value was -0.515.

As for B4, the “median log2 fold change” value is 0.409.

In the case of B5, the “median log2 fold change” value was -0.0638.

In the case of B6, the “median log2 fold change” value is -0.778.

For the molecule B7, the “median log2 fold change” value stood at 0.0471.

For the molecule B8, the “median log2 fold change” value is -0.101.

As to B9, the “median log2 fold change” value was -0.133.

As to B10, the “median log2 fold change” value was -0.665.

Take B11: the “median log2 fold change” value amounted to 0.104.

Regarding B12, the “median log2 fold change” value was 0.297.

B13: the “median log2 fold change” value turned out to be 0.306.

With B14, the “median log2 fold change” value is -0.679.

With B15, the “median log2 fold change” value is -0.297.

For B16, the “median log2 fold change” value was -0.0524.

B17: the “median log2 fold change” value is -0.71.

Consider B18, for which the “median log2 fold change” value was 0.0592.

As for B19, the “median log2 fold change” value was 0.0473.

For B20, the “median log2 fold change” value was -0.026.

Turning to B21, the “median log2 fold change” value was -0.575.

With B22, the “median log2 fold change” value is -0.265.

Regarding B23, the “median log2 fold change” value was 0.156.

With B24, the “median log2 fold change” value is -0.231.

As for B25, the “median log2 fold change” value was -0.587.

For B26, the “median log2 fold change” value worked out at 0.159.

Take B27: the “median log2 fold change” value came to 0.224.

As to B28, the “median log2 fold change” value worked out at 0.138.

As for B29, the “median log2 fold change” value is 0.242.

(Values after the supplement of paper PMC12632987.)
